Results reported in PubChem BioAssay (EPA / NIEHS).
Records with an inconclusive call do not appear. The source made the active and inactive calls. How the source made its calls: active means hit-call score of the fitted dose curve at least 0.9, where 1 is the maximum; inconclusive means response in the unintended direction; inactive means score below 0.9.

These compounds were tested on alkyl and aryl transferase (GSTA2), GSTA2 (gene 2939) (assay: CLD_GSTA2_24hr: CellzDirect (CLD) Gene Expression Assay for alkyl and aryl transferase (GSTA2) at 24 hours (AID 2283693)).
Procedure: CLD_24hr is a cell-based, multiplexed-readout assay that uses hepatocyte, a human liver primary cell, with measurements taken at 24 hours after chemical dosing in a 96-well plate.CLD_GSTA2_24hr is one of 16 assay component(s) measured or calculated from the CLD_24hr assay. It is designed to make measurements of mRNA induction, a form of inducible reporter, as detected with chemiluminescence signals by Quantitative Nuclease Protection Assay (qNPA) technology.Data from the assay component CLD_GSTA2_24hr was analyzed at the endpoint, CLD_GSTA2_24hr, in the positive analysis fitting direction relative to DMSO as the negative control and baseline of activity. Using a type of inducible reporter, gain-of-signal activity can be used to understand changes in the reporter gene as they relate to the gene GSTA2. Furthermore, this assay endpoint can be referred to as a primary readout. To generalize the intended target to other relatable targets, this assay endpoint is annotated to the transferase intended target family, where subfamily is alkyl and aryl transferase.
Human hepatocyte cultures were treated daily for two consecutive days with fresh dosing solutions containing appropriate concentrations of the 320 ToxCast chemicals (chemical identities were blinded to CellzDirect and other ToxCast collaborators), vehicle control (0.2% DMSO), and positive control inducers as summarized in Table 1. Due to the large number of treatment groups and chemicals examined, the ToxCast chemicals were divided into two groups (spanning two independent cultures of hepatocytes from separate donor preparations (Hu778: ToxCast plates 1 and 2; Hu776: ToxCast plates 3 and 4). Each preparation of human hepatocyte cultures was treated with respective vehicle control, medium only control, set of six positive controls/reference chemicals for the five hepatic receptor pathways, and a subset of eight of the ToxCast chemicals (indoxacarb, pyrithiobac-sodium, norflurazon, cyhalofop-butyl, methomyl, thiram, acetochlor, and propiconazole). These replicate data, coupled with internal replicates designed within the blinded ToxCast chemical library, provided additional data to evaluate interindividual differences between hepatocyte preparations and their potential impact on chemical profiles.Cell morphology and integrity were evaluated using phase-contrast microscopy as an indicator of hepatocyte cell health (Tyson & Green, 1987). Cultures for each treatment group (i.e., media, vehicle [0.2% DMSO], positive control inducers [multiple concentrations], and the ToxCast chemicals [multiple concentrations]) were observed and cell morphology was assessed relative to vehicle control cultures at each harvest time point (0, 6, 24, or 48 h). […] Images were evaluated at the conclusion of the study to assess changes in cell integrity and account for the effects of chemical exposure on uncharacteristic changes in concentration-dependent gene expression profiles. The results from these determinations of apparent cytotoxicity were annotated (yes/no) alongside the corresponding qNPA data for reference.At the conclusion of each treatment period, hepatocyte cultures (96-well) were washed with 1 volume of HBSS, lysed by addition of 25 ul ArrayPlate lysis buffer (HTG, Tucson, AZ), and 70 ul/well of Denaturation Oil, denatured by incubation at 95C for 10 min, and frozen at approximately -70C until analysis by nuclease protection assay (qNPA) (Roberts et al., 2007). For qNPA analysis, cell lysates were thawed at 50C for approximately 30 min, qNPA probes were added, and samples were incubated at 95C for 10 min to begin the detection process by denaturing the target RNA, dissociating the duplexes and secondary structure hybridization. At the conclusion of the hybridization period, S1 nuclease reagent was added to each sample to digest all nonprotected nucleotides at 50C for 60-90 min. […]

| Compound | outcome |
| --- | --- |
| CCSC(=O)N(CC(C)C)CC(C)C | inactive |
| CCCOC(=O)c1ccc(C(=O)OCCC)nc1 | inactive |
| COC(=O)c1cccc(C)c1S(=O)(=O)NC(=O)Nc1nc(OCC(F)(F)F)nc(N(C)C)n1 | inactive |
| CCC(O)=C1C(=O)CC(C(=O)O)CC1=O (stereo not given) | inactive |
| COC(=O)c1ccc(CNS(C)(=O)=O)cc1S(=O)(=O)NC(=O)Nc1nc(OC)cc(OC)n1 | inactive |
| COC(=O)c1ccccc1S(=O)(=O)NC(=O)Nc1nc(OC(F)F)cc(OC(F)F)n1 | inactive |
| CCCN(CCC)C(=O)SCC | inactive |
| C=CCOC(Cn1ccnc1)c1ccc(Cl)cc1Cl (stereo not given) | inactive |
| COCCO | inactive |
| CCCCC(CC)CN1C(=O)C2C3C=CC(C3)C2C1=O (stereo not given) | inactive |
| Oc1ccc(C(c2ccc(O)cc2)C(Cl)(Cl)Cl)cc1 | inactive |
| CC(C)(c1ccc(O)cc1)c1ccc(O)cc1 | inactive |
| O=C(Nc1ccc([N+](=O)[O-])cc1Cl)c1cc(Cl)ccc1O | inactive |
| c1ccc(Nc2ccccc2)cc1 | inactive |
| CCCN(CCC)c1c([N+](=O)[O-])cc(C(F)(F)F)c(N)c1[N+](=O)[O-] | inactive |
| CCNc1nc(N)nc(Cl)n1 | inactive |
| CCCOC(=O)NCCCN(C)C | inactive |
| N#CSCSc1nc2ccccc2s1 | inactive |
| CCOC(=O)C(C)Oc1ccc(Oc2cnc3cc(Cl)ccc3n2)cc1 (stereo not given) | inactive |
| CCCCCOC(=O)COc1cc(N2C(=O)C3=C(CCCC3)C2=O)c(F)cc1Cl | inactive |
| CCCCOCCOCCOCc1cc2c(cc1CCC)OCO2 | inactive |
| CCCCOC(=O)C(C)Oc1ccc(Oc2ccc(C(F)(F)F)cn2)cc1 (stereo not given) | inactive |
| Cc1nn(C)c(Oc2ccccc2)c1C=NOCc1ccc(C(=O)OC(C)(C)C)cc1 | inactive |
| COC(=O)c1ccccc1C(=O)O | inactive |
| COc1c(Cl)ccc(Cl)c1C(=O)O | inactive |
| COC(=O)c1c(Cl)nn(C)c1S(=O)(=O)NC(=O)Nc1nc(OC)cc(OC)n1 | inactive |
| COc1nc(C)nc(NC(=O)NS(=O)(=O)c2ccccc2OCCCl)n1 | inactive |
| CCOC(=O)C(C)Oc1ccc(Oc2nc3ccc(Cl)cc3o2)cc1 (stereo not given) | inactive |
| CCC(C)OC(=O)N1CCCCC1CCO (stereo not given) | inactive |
| CCCCCCC(C)OC(=O)COc1nc(F)c(Cl)c(N)c1Cl (stereo not given) | inactive |
